From PubChem BioAssay come the findings set out here.

Unmarked numbers belong to inactive results. No rule for the calls is given here.

The term remaining activity denotes the signal under treatment as a percentage of the control signal.

The subject of this test is Aerobactin synthetase IucA (Klebsiella pneumoniae, hypervirulent). In words: biochemical IucA inhibition screen of LOPAC library by absorbance (AID 1346212).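 Also: 100% = no compound wells and 0% = no enzyme wells.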 The conditions noted are these: IucA enzyme assay, absorbance (OD) readout; hits give low values;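 tested at 8 µM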.
On to `COCC(=O)O[C@]1(CCN(C)CCCc2nc3ccccc3[nH]2)CCc2cc(F)ccc2[C@@H]1C(C)C`, for which the remaining activity was 128%.
As to `NC(=NCCC[C@H](N)C(=O)O)NO`, the remaining activity is 101%.
Next, `CC(=O)NNC(=O)N1Cc2ccccc2Oc2ccc(Cl)cc21`: 105%.
Next, `COc1ccc2c(c1OC)C(=O)O[C@@H]2[C@H]1c2c(cc3c(c2OC)OCO3)CCN1C`: 112%.
Next, `Nc1nc2ccc(OC(F)(F)F)cc2s1`: 98.9%.
Take `N#Cc1c(-c2ccccc2)no[n+]1[O-]`: the remaining activity was 125%.
Next, `COc1[nH]c2ccc(F)cc2c1C(=O)OCC1CCN(CCNS(C)(=O)=O)CC1`: 124%.
The result for `CC(=O)N[C@@H](Cc1c[nH]c2ccccc12)C(=O)OCc1cc(C(F)(F)F)cc(C(F)(F)F)c1` reads 117%; that for `CCN(CC)CCOC(=O)c1cc(Cl)c(N)cc1OC`, 103%.
Turning to `Brc1c(NC2=NCCN2)ccc2nccnc12`, the remaining activity was 105%.
Next, `Nc1nc(Cl)nc2c1ncn2[C@@H]1O[C@H](COP(=O)(O)OP(=O)(O)OP(=O)(O)O)[C@H](O)C1O` (some centres undefined): 104%; `COc1ccccc1N1CCN(CCN2C(=O)CC3(CCCC3)CC2=O)CC1`: 117%; `O=[N+]([O-])c1ccc(-c2nc(-c3ccc(F)cc3)c(-c3ccncc3)[nH]2)cc1`: 95.7%.
For `CC(C)(Sc1ccc(CCN(CCCCC2CCCCC2)C(=O)NC2CCCCC2)cc1)C(=O)O`, the remaining activity was 119%.
The result for `CCCC[C@@]1(C2CCCC2)Cc2cc(OCC(=O)O)c(Cl)c(Cl)c2C1=O` reads 106%; that for `COc1cc(C(=O)OCCCN2CCCN(CCCOC(=O)c3cc(OC)c(OC)c(OC)c3)CC2)cc(OC)c1OC`, 116%.
Next, `O=C1NC(=O)c2cc(Nc3ccccc3)c(Nc3ccccc3)cc21`: 113%.
The result for `O=C1C(SCCO)=C(SCCO)C(=O)c2ccccc21` reads 117%; that for `CC(C)(C)c1cc(/C=C(\C#N)C(N)=S)cc(C(C)(C)C)c1O`, 97.1%.
In the case of `Cc1[nH]c(=O)c(C#N)cc1-c1ccncc1`, the remaining activity is 123%.
In the case of `N=C1Sc2ccccc2C2=NCCCN12`, the remaining activity was 118%.
The result for `c1ccc2c(c1)CCC[C@H]2Nc1nc2ccccc2[nH]1` reads 109%.
Consider `O=C1NC(=O)C(c2ccccc2[N+](=O)[O-])=C1Nc1ccc(O)c(Cl)c1`, for which the remaining activity was 95%.
The result for `COC(=O)[C@@H](N)Cc1ccc(O)c(O)c1` reads 107%.
`CC(C(=O)O)c1ccc(CC2CCCC2=O)cc1` (centres undefined): the remaining activity is 120%.
Take `CCCCCCC(=O)OC1CC(C)(C)NC(C)(C)C1`: the remaining activity was 109%.
Next, `CO[C@@]1(NC(=O)CSCC#N)C(=O)N2C(C(=O)O)=C(CSc3nnnn3C)CS[C@@H]21`: 118%; `N#C/C(=C\c1ccc(O)c(O)c1)C(=O)NCc1ccccc1`: 101%.
On to `O=S(=O)(c1cccc2c(I)cccc12)N1CCCNCC1`, for which the remaining activity was 107%.
For `Cc1cc2c(cc1Cl)N(C(=O)Nc1cccc3ncccc13)CC2`, the remaining activity is 103%.
Regarding `Cc1ccc(S(=O)(=O)/C=C/C#N)cc1`, the remaining activity was 100%.
On to `CC(C)(C)[C@]1(O)CCN2C[C@H]3c4ccccc4CCc4cccc(c43)[C@@H]2C1`, for which the remaining activity was 105%.
Next, `CN1C2CCC1CC(OC(=O)c1c[nH]c3ccccc13)C2` (centres undefined): 97.7%; `N#C/C(=C\c1c[nH]c2ccccc12)C(=O)c1ccc(O)c(O)c1`: 97.5%.
Next, `N[C@@H](COP(=O)(O)O)C(=O)O`: 124%; `COc1cc2c(cc1C(F)(F)F)N(C(=O)Nc1cc(F)cc(-c3cccnc3)c1)CC2`: 120%.
In the case of `Nc1ccc2c3c(cccc13)C(=O)NC2=O`, the remaining activity was 112%.
Next, `CCC(=O)c1ccc2c(c1)N(CCCN(C)C)c1ccccc1S2`: 88.8%; `CC(=O)N1CCN(c2ccc(OC[C@H]3CO[C@](Cn4ccnc4)(c4ccc(Cl)cc4Cl)O3)cc2)CC1`: 121%.
